According to PubChem BioAssay:
The source made the active and inactive calls. Unless noted, no rule for the calls is given here.

Assays:
[1] = resazurin metabolic signal in HepG2 cells – cell-based, resazurin fluorescence, 24 h, PK04 Diversity Set, profiling panel (AID 1172); settings: HepG2 viability, higher = more signal
[2] = budding yeast growth changes without added modifier – OD600, strain BY4716, 24 h, basal condition, primary screen (AID 1173); settings: S. cerevisiae BY4716 growth, OD600, 24 h; higher = more signal, called active from +8 up or from −8 down
[3] = viability profiling in MM1S myeloma cells – cell-based, resazurin fluorescence, basal, 24 h, PK04 Diversity Set, profiling panel (AID 1174); settings: higher = more signal, called active from +8 up or from −8 down;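 also: MM1S multiple myeloma cell line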
[4] = biological target: Dihydroorotate dehydrogenase (quinone), mitochondrial (Plasmodium falciparum (isolate 3D7)) (UniProt Q08210); test: inhibition of P. falciparum DHODH – biochemical, C-terminal His tag, absorbance 600 nm, primary screen (AID 1175); settings: PfDHODH enzyme, DCIP absorbance 600 nm; higher = more signal, called active from +8 up or from −8 down;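 also: recombinant parasite enzyme with a five histidine tag at its C terminus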
[5] = inhibition of PAO1 biofilm formation – strain PAO1, LB-PBS medium, absorbance 600 nm, primary screen (AID 1176); settings: P. aeruginosa PAO1 growth/biofilm, A600, 12 h; higher = more signal
[6] = growth modulation of vineyard yeast isolate – strain RM11-1a, OD600, basal, 24 h, primary screen (AID 1177);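 also: cultures grown under basal conditions with no added stressor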; settings: S. cerevisiae RM11-1a growth, OD600, 24 h; higher = more signal, called active from +8 up or from −8 down
[7] = growth of efflux-deficient E. coli DRC39 – strain DRC39, OD650, 24 h, E. coli filamentation inducers, primary screen (AID 1178);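 also: growth measured as culture turbidity by optical density at 650 nm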; settings: E. coli DRC39 acrAB, higher = more signal, called active from +8 up or from −8 down
[8] = growth of efflux-deficient E. coli DRC39 – strain DRC39, OD650, 48 h, E. coli filamentation inducers, primary screen (AID 1179);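 also: screen aims at cell division blockers that make cells filament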; settings: E. coli DRC39 delta-acrAB growth, higher = more signal, called active from +8 up or from −8 down
[9] = viability profiling in RPMI8226 myeloma cells – cell-based, resazurin fluorescence, basal, 24 h, PK04 Diversity Set, profiling panel (AID 1180); settings: higher = more signal;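 also: RPMI8826 multiple myeloma cell line at 5000 cells per well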
[10] = biological target: E3 ubiquitin-protein ligase XIAP (Homo sapiens) (UniProt P98170); test: small molecules binding XIAP protein – biophysical, small-molecule microarray, fluorescence 635 nm, primary screen (AID 1181); settings: higher = more signal;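 also: score merges 667 nm emission and signal to noise over triplicate slides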
[11] = tested on: XIP peptide (Xip251-270) binding; test: XIP fragment 251-270 binding compounds – biochemical, small-molecule microarray, fluorescence 635/667 nm, 0.1 µg/mL protein, primary screen (AID 1182); settings: fluorescent protein binding, 635 nm, higher = more signal, called active from +8 up or from −8 down
[12] = tested on: XIP peptide (Xip251-270); test: compounds binding XIP fragment 251-270 – biochemical, small-molecule microarray, fluorescence 635/667 nm, 0.5 µg/mL protein, primary screen (AID 1183); settings: fluorescence 635 nm, higher = more signal
[13] = blood-stage malaria parasite viability loss – strain 3D7, DAPI fluorescence, 100 nL, primary screen (AID 1184);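 also: parasites grown inside human red blood cells in medium with human serum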; settings: P. falciparum 3D7 growth, 3 d, higher = more signal
[14] = biological target: Homeobox protein Hox-A13 (Mus musculus) (UniProt Q62424); test: disruptors of Hoxa13 oligonucleotide interaction – biochemical, fluorescence polarization, labeled oligonucleotide, primary screen (AID 1185); settings: Hoxa13:DNA binding, 15 min, higher = more signal, called active from +8 up or from −8 down
[15] = blockers of DNA damage checkpoint Chk1 activation – imaging, HeLa, hydroxyurea, phospho-Chk1 antibody, percent positive cells, primary screen (AID 1186); settings: hydroxyurea-induced phospho-Chk1 immunofluorescence imaging, higher = more signal
[16] = blockers of DNA damage checkpoint Chk1 activation – imaging, HeLa, hydroxyurea, phospho-Chk1 nuclear intensity, primary screen (AID 1187); settings: hydroxyurea-induced phospho-Chk1 immunofluorescence imaging, higher = more signal

Dihydroorotate dehydrogenase (quinone), mitochondrial (Plasmodium falciparum (isolate 3D7)), sequence (Q08210 whole entry, looked up): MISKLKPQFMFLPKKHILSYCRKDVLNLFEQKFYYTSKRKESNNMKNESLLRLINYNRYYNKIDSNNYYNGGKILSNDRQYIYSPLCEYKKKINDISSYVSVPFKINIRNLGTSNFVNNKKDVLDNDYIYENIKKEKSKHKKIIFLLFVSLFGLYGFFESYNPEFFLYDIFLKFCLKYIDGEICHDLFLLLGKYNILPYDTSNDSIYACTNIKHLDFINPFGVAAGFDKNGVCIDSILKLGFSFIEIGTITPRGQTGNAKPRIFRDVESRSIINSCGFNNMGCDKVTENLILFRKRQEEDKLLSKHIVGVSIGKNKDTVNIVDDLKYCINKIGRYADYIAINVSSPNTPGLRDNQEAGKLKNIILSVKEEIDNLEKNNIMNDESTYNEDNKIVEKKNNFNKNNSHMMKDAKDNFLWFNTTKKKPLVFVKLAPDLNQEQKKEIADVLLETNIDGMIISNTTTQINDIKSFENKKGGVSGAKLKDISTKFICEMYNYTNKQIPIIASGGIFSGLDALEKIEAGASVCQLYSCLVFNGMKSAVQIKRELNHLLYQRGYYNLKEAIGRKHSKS
E3 ubiquitin-protein ligase XIAP (Homo sapiens), sequence (P98170 whole entry, looked up, the tested form may be a part): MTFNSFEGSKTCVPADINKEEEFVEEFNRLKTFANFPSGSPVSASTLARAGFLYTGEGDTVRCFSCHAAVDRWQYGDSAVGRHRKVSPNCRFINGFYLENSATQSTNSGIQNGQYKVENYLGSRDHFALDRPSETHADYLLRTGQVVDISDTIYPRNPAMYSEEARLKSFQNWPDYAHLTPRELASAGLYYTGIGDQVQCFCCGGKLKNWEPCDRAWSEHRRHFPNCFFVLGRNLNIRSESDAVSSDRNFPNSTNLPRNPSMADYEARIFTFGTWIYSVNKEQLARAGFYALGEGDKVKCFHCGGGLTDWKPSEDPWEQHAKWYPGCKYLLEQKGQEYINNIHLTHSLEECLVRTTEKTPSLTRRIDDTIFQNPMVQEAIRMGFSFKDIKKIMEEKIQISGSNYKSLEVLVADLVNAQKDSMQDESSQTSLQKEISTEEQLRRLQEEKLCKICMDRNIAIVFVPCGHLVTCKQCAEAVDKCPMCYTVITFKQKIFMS
Homeobox protein Hox-A13 (Mus musculus), sequence (Q62424 whole entry, looked up): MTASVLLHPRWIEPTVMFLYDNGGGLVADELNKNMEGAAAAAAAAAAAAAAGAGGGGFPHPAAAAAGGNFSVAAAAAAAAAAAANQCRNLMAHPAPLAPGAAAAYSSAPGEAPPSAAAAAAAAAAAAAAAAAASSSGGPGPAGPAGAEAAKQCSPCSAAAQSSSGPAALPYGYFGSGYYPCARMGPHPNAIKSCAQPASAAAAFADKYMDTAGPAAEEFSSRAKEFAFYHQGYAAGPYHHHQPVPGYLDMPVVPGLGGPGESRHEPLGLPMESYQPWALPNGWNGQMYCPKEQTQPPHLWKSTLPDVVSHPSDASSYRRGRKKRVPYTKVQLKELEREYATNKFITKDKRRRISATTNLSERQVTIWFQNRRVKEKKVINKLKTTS

SMILES | z-score [1] | z-score [2] | z-score [3] | composite z-score [4] | z-score [5] | z-score [6] | z-score [7] | z-score [8] | z-score [9] | composite z-score [10] | composite z-score [11] | composite z-score [12] | z-score [13] | z-score [14] | z-score [15] | z-score [16]
O=C(C1N=C(c2ccc(OCCCO)cc2)N(c2ccccc2)O1)N1CCOCC1 (centres undefined) | 0.55 | -1.3 (inactive) | 0.466 (inactive) | -1.09 (inactive) | -0.91 (inactive) | -1 (inactive) | 1.42 (inactive) | 1.92 (inactive) | 2.12 | -0.163 | 0.254 (inactive) | 0.206 | -0.277 | -2.88 (inactive) | -0.554 (inactive) | -0.262 (inactive)
O=C(NCc1ccccc1)[C@@]1(CCS(=O)(=O)c2ccccc2)N=C(c2ccc(OCCCO)cc2)O[C@H]1c1ccccc1 | 1.36 | 1.01 (inactive) | -0.705 (inactive) | 1.05 (inactive) | -0.0304 (inactive) | 1.46 (inactive) | 0.714 (inactive) | 1.62 (inactive) | 0.448 | 0.202 | 0.429 (inactive) | 0.565 | -2.05 | -1.15 (inactive) | -0.751 (inactive) | -0.64 (inactive)
C=C(CCCC)/C(=C/C[C@@H](OC(C)=O)c1ccccc1OCCO)c1cnc2ccccc2c1 | -1.25 | -1.66 (inactive) | -0.614 (inactive) | -7.22 (inactive) | 0.191 (inactive) | 0.862 (inactive) | -0.765 (inactive) | -0.587 (inactive) | -0.52 | -0.198 | -0.475 (inactive) | 0.234 | -3.01 | -5.06 (inactive) | 1.11 (inactive) | 0.212 (inactive)
COc1ccc([Si](C)(C)[C@H]2[C@H](CCn3cc([C@H](O)c4ccccc4)nn3)O[C@@]3(C(=O)N(Cc4cccc(N5CCOC5=O)c4)c4ccccc43)[C@@H]2C)cc1 | -0.332 | 0.548 (inactive) | -1.59 (inactive) | -0.351 (inactive) | 1.43 (inactive) | 1.18 (inactive) | 0.196 (inactive) | 0.0133 (inactive) | -0.754 | -0.117 | -0.44 (inactive) | 0.548 | -1.54 | -3.83 (inactive) | -0.056 (inactive) | 0.324 (inactive)
COc1cc(OC)c(C(O)C2C=CC3C(=O)NC(=O)C3N2Nc2ccc(Cl)cc2Cl)cc1Br (centres undefined) | -3.99 | -14.7 (active) | -2.48 (inactive) | -0.0023 (inactive) | 0.338 (inactive) | 0.695 (inactive) | -0.0795 (inactive) | -1.06 (inactive) | -2.27 | 0.367 | 1.11 (inactive) | 0.369 | -0.0679 | -5.65 (inactive) | 0.66 (inactive) | 0.862 (inactive)
COc1ccc(C#Cc2ccc3c(c2)[C@]2(C(=O)N3)[C@H](c3ccccc3OCCO)N3[C@H](c4ccccc4)[C@H](c4ccccc4)OC(=O)[C@H]3[C@@H]2C(=O)O)cc1 | 1.86 | 1.75 (inactive) | -3.05 (inactive) | -24.8 (active) | 2.76 (inactive) | 3.13 (inactive) | 1.06 (inactive) | 0.047 (inactive) | -6.75 | 0.284 | 2.03 (inactive) | 0.695 | -1.27 | -4.32 (inactive) | -0.331 (inactive) | -0.416 (inactive)
CCCN1C(=O)[C@]2(CCS(=O)(=O)c3ccccc3)N=C(c3ccc(OCCCO)cc3)O[C@@H]2c2ccccc21 | -0.264 | -0.443 (inactive) | -0.278 (inactive) | 0.507 (inactive) | 0.0279 (inactive) | 0.492 (inactive) | 1.82 (inactive) | 0.544 (inactive) | -0.967 | -0.0773 | -0.0893 (inactive) | 0.11 | -2.6 | -5.36 (inactive) | -0.701 (inactive) | -0.918 (inactive)
COc1ccc(C(O)C2C=CC3C(=O)N(C)C(=O)C3N2N2CCCCC2)c2ccccc12 (centres undefined) | -1.2 | -1.78 (inactive) | -1.64 (inactive) | 0.238 (inactive) | 0.503 (inactive) | 0.806 (inactive) | -0.413 (inactive) | -0.68 (inactive) | -1.71 | -0.202 | 0.591 (inactive) | 0.637 | -0.179 | -4.89 (inactive) | 0.294 (inactive) | 0.312 (inactive)
CC(C)N1C(=O)c2ccccc2[C@](C)(C(=O)NCc2ccccc2)[C@@H]1c1ccc(CO)cc1 | -0.394 | -0.704 (inactive) | -1.09 (inactive) | 0.0524 (inactive) | 1.06 (inactive) | -0.271 (inactive) | 0.0861 (inactive) | -0.681 (inactive) | 0.121 | 0.0623 | -0.534 (inactive) | 0.48 | -0.771 | -1.51 (inactive) | 0.0268 (inactive) | 0.0578 (inactive)
O=C1NC(=O)C2C1C=CC(C(O)C(c1ccccc1)c1ccccc1)N2Nc1ccc(Cl)cc1Cl (centres undefined) | -2.23 | -2.63 (inactive) | -1.05 (inactive) | 0.125 (inactive) | 0.599 (inactive) | 1.17 (inactive) | -0.659 (inactive) | -0.712 (inactive) | -1.62 | 0.236 | 0.69 (inactive) | -0.0049 | -0.289 | -4.15 (inactive) | 0.735 (inactive) | 0.889 (inactive)
C=CCN1C(=O)[C@@]2(O[C@@H](CCO)[C@H]([Si](C)(C)c3ccc(OC)cc3)[C@H]2C)c2cc(NC(=O)c3ccc(OC)cc3)ccc21 | -2.49 | -1.77 (inactive) | -3.52 (inactive) | -1.21 (inactive) | 1.53 (inactive) | 1.69 (inactive) | 1.22 (inactive) | 0.586 (inactive) | -4.92 | -0.154 | 0.574 (inactive) | 0.208 | -2.77 | -4.58 (inactive) | -0.176 (inactive) | 0.416 (inactive)
COc1ccc([Si](C)(C)[C@H]2[C@H](CCO)O[C@@]3(C(=O)N(C)c4c(Br)cc(C)cc43)[C@@H]2C)cc1 | -6.47 | 0.0436 (inactive) | -9.16 (active) | 1.13 (inactive) | 0.814 (inactive) | 3.93 (inactive) | -0.185 (inactive) | -1.4 (inactive) | -6.31 | 0.184 | 0.307 (inactive) | 0.837 | -2.71 | -5.78 (inactive) | -1.08 (inactive) | -1.73 (inactive)
COc1ccc(C(O)C2C=CC3C(=O)N(c4ccccc4)C(=O)C3N2Nc2ccccc2F)cc1OCc1ccccc1 (centres undefined) | -0.299 | -0.737 (inactive) | -1.66 (inactive) | -0.318 (inactive) | 1.11 (inactive) | -0.0242 (inactive) | -0.472 (inactive) | 0.226 (inactive) | -1.55 | 0.0158 | 1.26 (inactive) | 0.698 | -0.193 | -0.0495 (inactive) | -0.75 (inactive) | -1.22 (inactive)
[N-]=[N+]=NCc1ccccc1C[C@]1(C(=O)N2CCOCC2)N=C(c2ccc(OCCCO)cc2)O[C@H]1c1ccccc1N=[N+]=[N-] | 0.168 | -1.05 (inactive) | -1.21 (inactive) | 0.152 (inactive) | -0.357 (inactive) | -0.405 (inactive) | 1.14 (inactive) | 0.957 (inactive) | -1.61 | -0.113 | 0.141 (inactive) | 0.229 | -2.6 | -2.96 (inactive) | -0.551 (inactive) | -0.635 (inactive)
O=C1OCCC/C=C\[C@H]2OC34C=CCN(c5ccc6ccccc6c5)C(=O)[C@H]3N(CCCCCCO)C(=O)[C@@H]4C12 (some centres undefined) | -0.156 | -1.28 (inactive) | 0.241 (inactive) | -1.97 (inactive) | 0.481 (inactive) | -1.49 (inactive) | 0.374 (inactive) | 1.01 (inactive) | 0.152 | 0.115 | 0.346 (inactive) | 0.0339 | -0.577 | -5.08 (inactive) | -0.833 (inactive) | -0.428 (inactive)
COc1cc2c(cc1O)C(C1CC1)N(Cc1cc3c(cc1Br)OCO3)CC2 (centres undefined) | -1.94 | -2.67 (inactive) | -3.63 (inactive) | -1.55 (inactive) | 0.571 (inactive) | 0.698 (inactive) | -1.2 (inactive) | -1.71 (inactive) | -3.52 | 0.0761 | 0.411 (inactive) | 0.479 | -2.44 | -5.54 (inactive) | -0.174 (inactive) | 0.285 (inactive)
CCCC=C(CCC)[C@@H](NS(=O)(=O)c1cccs1)c1ccc(C(=O)OC)cc1 | -0.395 | 0.91 (inactive) | 1.18 (inactive) | 0.335 (inactive) | 0.535 (inactive) | 1.59 (inactive) | 0.588 (inactive) | -0.424 (inactive) | -5.85 | 0.0248 | 0.219 (inactive) | 0.507 | -0.677 | -3.19 (inactive) | -0.284 (inactive) | 0.0089 (inactive)
C=CCOC(=O)[C@@H]1[C@H]2C(=O)O[C@H](c3ccccc3)[C@H](c3ccccc3)N2[C@H](c2ccc(OCCOC(=O)[C@@H]3C[C@@H]4C(=O)N[C@@H](Cc5ccccc5)C(=O)N4[C@@H]3c3ccc(O)cc3)cc2)[C@@]12C(=O)Nc1ccc(I)cc12 | -0.437 | 0.963 (inactive) | 0.372 (inactive) | -0.0246 (inactive) | 2.1 (inactive) | 1.91 (inactive) | -0.0033 (inactive) | -1.53 (inactive) | 0.411 | 0.104 | 0.895 (inactive) | 0.736 | -1.95 | -0.584 (inactive) | 0.193 (inactive) | 0.453 (inactive)
O=C1OCCC=C[C@H]2OC34C=CCN(CCN5CCOCC5)C(=O)[C@H]3N(CCCCCCO)C(=O)[C@@H]4C12 (some centres undefined) | 0.24 | 0.039 (inactive) | -0.0328 (inactive) | 0.369 (inactive) | -0.373 (inactive) | 0.626 (inactive) | 1.14 (inactive) | 1.43 (inactive) | 0.22 | 0.464 | 0.995 (inactive) | 0.091 | -0.0217 | -5.15 (inactive) | -0.334 (inactive) | -0.109 (inactive)
